This is a sample that favours compounds with a hit; in the whole collection about 3.5% have one here.
mHTT-CaM PPI inh – inhibitors of human mutant huntingtin-calmodulin interaction; P42858; AlphaScreen His-mHTT/GST-CaM binding, luminescence; inhibition, % at 15 µM; hit rate 3.6% among 190,000; AID 1671202
Pf apPOL inh – Pf-apPOL DNA polymerase inhibition | Recombinant Pf-apPOL, molecular beacon fluorescence, 1.5 h | inhibition, % at 10 µM | hit rate 0.25% among 210,000
Each line names hits and unclear results; the compound was inactive in the other large screens; ! = repeats disagree. Rule as the data show it: active = inhibition above about 50%; inactive = the rest.

Cc1cc(-c2nnc(NC(=O)c3ccn(C)n3)o2)c(C)o1	mHTT-CaM PPI inh 68
CC(C)Cn1cc2c3c(cccc31)CN(C(=O)Cc1cccs1)CC2	mHTT-CaM PPI inh 64
O=C1c2cc3ccccc3nc2-c2cccc3cccc1c23	none (no result: mHTT-CaM PPI inh)
O=C(O)C1(c2ccc([N+](=O)[O-])cc2)CCCC1	mHTT-CaM PPI inh 94
CC(=O)Nc1cc(C(=O)NC2CCCC(C)C2C)ccc1S(=O)(=O)c1ccc(Cl)cc1 (stereo unspecified)	Pf apPOL inh 71
COc1ccc2cc3cc(C(=O)N(Cc4cccs4)C4CCCC4)oc3nc2c1	none
CCNC(=O)N1CCCC(c2cccc(C(=O)NCc3cccc(Cl)c3)c2)C1 (stereo unspecified)	none
OCCN(CCO)CC(O)COCC12CC3CC(CC(C3)C1)C2 (stereo unspecified)	mHTT-CaM PPI inh 100
Oc1c(C=NC2CCCCC2)[nH]c2ccc(Br)c(Cl)c12	mHTT-CaM PPI inh 76.0
c1cc2nnc(C3CCC3)n2nc1N1CCCC1	none
C=CCn1c2ccccc2c2nnc(SCC(=O)NC(C)c3ccccc3)nc21 (stereo unspecified)	none
CCOc1ccc(NC(=O)N2CCC3(CC2)NC(=O)c2cc(Cl)ccc2N3C)cc1	none
O=C(c1ccc(F)cc1)N1CCN(Cc2ccc3c(c2)OCO3)CC1	none
Cc1ccnc(Nc2nc(C)c(C(=O)N3CCC(C)CC3)s2)c1	none
Cc1ccc(Br)cc1N1CCC(C(=O)Nc2cccc(F)c2)C1=O (stereo unspecified)	none
Cc1nc(Nc2ccc(F)cn2)sc1C(=O)N1CCN(c2ccc(F)cc2)CC1	mHTT-CaM PPI inh 84
Oc1c(C(Nc2ccccn2)c2ccc(Cl)cc2)ccc2cccnc12 (stereo unspecified)	mHTT-CaM PPI inh 100.0
C[C@]12CCC(=O)C=C1CC[C@@H]1[C@@H]2[C@@H](O)C[C@@]2(C)[C@H]1CC[C@]2(O)C(=O)CO	none (no result: mHTT-CaM PPI inh)
COc1ccc(C)cc1NC(=O)C1c2ccccc2C(=O)N2CCc3ccccc3C12 (stereo unspecified)	none
CN(C)S(=O)(=O)c1ccc(C(=O)Nc2c3c(nn2-c2ccc([N+](=O)[O-])cc2)CSC3)cc1	none
COc1ccc(N2C(=O)c3ccc(Oc4ccc(N)cc4)cc3C2=O)cc1OC	none
Cn1cnnc1-c1cccc(NS(=O)(=O)c2ccc(Cl)cc2)c1	none
Cc1nnc(NC(=O)c2csc(-c3cnccn3)n2)s1	none
COc1nn(C)cc1C(=O)Nc1nnc(-c2csc(C)n2)o1	mHTT-CaM PPI inh 58.3
COc1ccc(Nc2ccc3c(=O)c(-c4ccc(OC)cc4)coc3c2)cc1	none
COc1ccccc1C(=O)Nc1nnc(C2CC(=O)N(c3ccccc3)C2)o1 (stereo unspecified)	none
O=C(NCc1ccccn1)c1sc2ccccc2c1Cl	none
Cn1nc(C(=O)NCc2ccc(F)cc2)c2c1CCN(C(=O)c1cccs1)C2	none
O=C1NC(=Nc2cccc(C(=O)O)c2)S/C1=C\c1cccnc1	none
Cc1cccc(C(=O)Nc2ccc([N+](=O)[O-])c(NC(=O)c3cccc(C)c3)c2)c1	Pf apPOL inh 80
Cc1c(Cl)cccc1NC(=O)N1CC2CCCN2c2ccccc21 (stereo unspecified)	mHTT-CaM PPI inh 77
COc1cccc(/C=C2\C(=O)NN(c3ccc(C)c(Cl)c3)C2=O)c1OCC#N	none
COc1ccc(Nc2nc(-c3ccc(C)c(C)c3)cs2)cc1	none
COc1ccc(-c2cc3nc4c(c(=O)n3[nH]2)CN(C(=O)Nc2ccc(C)cc2C)CC4)cc1	none
Cc1ccc(-c2nccn3cc(C(=O)NC(C)C)nc23)cc1	none
O=C(NCc1ccccn1)c1ccc2c(c1)NC(=O)C(N1CCCC1)S2 (stereo unspecified)	mHTT-CaM PPI inh 58
c1coc(CNc2nc3nonc3nc2NCc2ccco2)c1	none (no result: Pf apPOL inh)
O=S(=O)(c1ccccc1)n1cccn1	none
CN(C)c1ccc(C(=O)N2CCC(c3cnn(-c4ccc(F)cc4)c3)CC2)cc1	none
COc1ccc(C(=O)N2CCC(c3nc(C4CC4)n[nH]3)CC2)c(OC)n1	none
Cc1ccc(CON=c2c(C)nc3ccccc3nc2C)cc1	none (no result: Pf apPOL inh)
COCC(=O)N1CCN(c2cccc(F)c2)C(=O)C1C (stereo unspecified)	none
O=C1OC(c2ccc(Br)cc2)=N/C1=C\c1cccc(Br)c1	none
COC(=O)c1ccc(C=C2Oc3c(ccc(O)c3CN3CCCC3)C2=O)cc1	none
COc1ccc(NC(=O)N2CCN(C)c3ccccc32)cc1	none
O=C(c1c[nH]c2ccccc12)N1CCC2(CC1)NC(=O)N(Cc1ccc(Cl)cc1)C2=O	mHTT-CaM PPI inh 89.7
CCOC(Cn1c(SCC(=O)N2CCCC2)nc2ccccc2c1=O)OCC	none
Cc1cc(O)c2c(c1)OC(=Cc1ccc(Br)cc1)C2=O	none
CCS(=O)(=O)N1CCc2c(c(-c3nc(-c4cccc(F)c4)no3)nn2C)C1	none
O=S(=O)(c1ccc(N=Cc2ccc3c(c2)OCO3)cc1)c1ccc(N=Cc2ccc3c(c2)OCO3)cc1	none (no result: mHTT-CaM PPI inh)
CCC(CC)C(=O)N1CCc2c(c(C(=O)NCc3cccc(C)c3)nn2C)C1	none
O=C1N=C(N2CCOCC2)S/C1=C/C1=Cc2ccccc2OC1	mHTT-CaM PPI inh 52
CCN(CCCNC(=O)c1nn(-c2ccccc2OC)c(=O)c2ccccc12)c1cccc(C)c1	mHTT-CaM PPI inh 62
